Assay outcomes (PubChem)
This is a sample that favours compounds with a hit; in the whole collection about 1.5% have one here.
Integrin act MD: qHTS for Activators of Integrin-Mediated Alleviation for Muscular Dystrophy; alpha7betagal myoblasts, beta-gal FDG fluorescence, 48 h; Potency, µM (top dose mostly 38.3 µM), usual class: activators; actives 0.064% (n = 350,000); also: nearly all actives have a fitted effect of over 60% in size
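Alpha7betagal+/- myoblasts (passage 13) were plated 16-24 hr, then exposed to compounds (1:260 dilution of DMSO stock) for 48 hours at 37C. After MPER lysis, β-galactosidase reporter activity was read as FDG fluorescence (ex 480/em 540) after 30 minutes.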
IL-2 act: qHTS of IL-2 Activators; IL-2 activation reporter assay, cell-based qHTS; stimulated with anti-CD3/CD4/CD28 beads; in transgenic mouse T cells; activation, % (series mostly up to about 46 µM); actives 0.065% (n = 360,000); AID 652025, 2013; in the data active = activation above about 50%; inconclusive = mostly about 30% to 49%
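Readout: EGFP and DsRed signals by fluorescent plate cytometry. Unstimulated transgenic mouse T cells received compound 60 min before antibody-bead stimulation, then incubated 18 h at 37 degrees C.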
uPA surface inh: qHTS for Inhibitors of Cell Surface uPA Generation. cell surface uPA generation assay, qHTS. Potency, µM (doses to about 38.3 µM), actives largely listed as inhibitors. actives 0.31% (n = 330,000). AID 540303, 2011; active = well fitted inhibition curve with a large enough effect; inconclusive = small, poorly fitted or top-dose-only effect; inactive = no such curve, though single readings can be large or run the other way; tested in mouse RAW 264.7 cells; also: nearly all actives have a fitted effect of over 55% in size
Nrf2 activator: qHTS of Nrf2 Activators. Potency, µM (series often up to 46.1 µM), usual class: activators. AID 624171, 2012. AREc32 ARE-luciferase reporter (MCF7-derived line), luminescence, 24 h. actives 0.31% (n = 410,000); also: nearly all actives have a fitted effect of over 65% in size
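ARE activation measured as luciferase luminescence (Steady-Glo, 30 min RT) in AREc32_Fluc cells after 24 hr compound exposure at 37 deg C, 5% CO2; cells seeded overnight at 1000/well in OPTI-MEM, 5% FBS.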
12-LOX inh: Primary qHTS assay for inhibitors of human arachidonate 12S-lipoxygenase (ALOX12): Round 2 | actives 1.1% (n = 580,000) | AID 1671190, 2021 | Polyunsaturated fatty acid lipoxygenase ALOX12 (Homo sapiens), P18054 | purified 12hLO, xylenol orange hydroperoxide absorbance | Potency, µM (top dose mostly 108 µM), usual class: inhibitors
Target sequence (P18054 whole entry, looked up): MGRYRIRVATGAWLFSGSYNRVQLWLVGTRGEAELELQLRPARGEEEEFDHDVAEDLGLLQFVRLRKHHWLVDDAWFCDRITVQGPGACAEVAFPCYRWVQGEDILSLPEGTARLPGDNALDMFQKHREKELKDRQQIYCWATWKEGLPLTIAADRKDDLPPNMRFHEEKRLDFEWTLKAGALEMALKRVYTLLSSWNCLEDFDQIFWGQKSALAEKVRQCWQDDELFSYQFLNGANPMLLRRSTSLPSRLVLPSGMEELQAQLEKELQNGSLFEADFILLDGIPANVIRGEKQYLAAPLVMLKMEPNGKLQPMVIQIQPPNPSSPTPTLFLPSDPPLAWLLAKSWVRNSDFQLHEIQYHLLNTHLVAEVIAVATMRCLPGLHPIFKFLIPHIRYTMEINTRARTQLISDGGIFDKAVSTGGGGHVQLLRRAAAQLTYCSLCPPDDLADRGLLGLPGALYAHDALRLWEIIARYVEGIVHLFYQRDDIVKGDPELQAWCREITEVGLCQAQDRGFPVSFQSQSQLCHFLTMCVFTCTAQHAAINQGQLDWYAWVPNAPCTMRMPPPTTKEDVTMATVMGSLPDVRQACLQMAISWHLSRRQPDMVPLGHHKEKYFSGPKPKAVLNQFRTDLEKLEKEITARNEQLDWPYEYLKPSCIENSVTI
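Purified human 12hLO at 150 nM in 25 mM Hepes, 0.01% Triton X-100, pH 7.0, preincubated 15 min at room temperature with compound. Reaction started with 40 uM arachidonic acid, 30 min at room temperature. Hydroperoxide measured by Fe-xylenol orange, 573/405 nm absorbance ratio.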
Hits are given with their value; 0 = inactive; ? = inconclusive; - = no result shown; [ ] = dose if it differs, or a comment. Unless noted, calls follow the shape of the dose curve; as a rule, active = well fitted curve in the direction sought with a large enough effect; inconclusive = small, poorly fitted or top-dose-only effect, or another doubt; inactive = no such curve, though single readings can be large; an effect the other way counts as inactive or inconclusive.

SMILES	Integrin act MD	IL-2 act	uPA surface inh	Nrf2 activator	12-LOX inh
COc1ccc(Br)cc1C(C[N+](=O)[O-])c1c(N)n(C)c(=O)n(C)c1=O (configuration not stated)	0	0	3.5µM	?	?
CC(=O)C1=C(C)Oc2ncn3nc(-c4ccco4)nc3c2C1c1ccco1 (configuration not stated)	-	-	-	-	0
Cc1nnsc1S(=O)c1ccc(Cl)cc1 (configuration not stated)	0	0	?	?	0
CC(=C/c1ccccc1)/C=N/n1c(-c2ccncc2)n[nH]c1=S	?	0	0	0	13µM
COc1ccc([C@H]2CC(=O)C=C(c3cc(C=O)ccc3OC)C2)cc1	0	0	6.3µM	0	0
Cc1ccc(S(=O)(=O)N(C)CC(=O)Nc2nc3ccccc3s2)cc1	0	0	0	0	0
COc1ccccc1NC1(c2nnnn2-c2cccc(C)c2)CCC(C)CC1 (configuration not stated)	-	-	-	-	0
N#Cc1ccc(OCc2cccc3cccnc23)cc1	-	-	-	-	0
COc1ccc(/C=C/C(=O)c2c(O)cc(C)oc2=O)c(OC)c1	0	172	0	0	0
Fc1ccc(Br)cc1C1C=C(c2ccc(Br)cc2)Nc2ncnn21 (configuration not stated)	0[7.66 µM]	0	-	0	0
COC(=O)[C@H]1[C@H](CO)[C@H]2Cn3c(ccc(Br)c3=O)[C@H]2N1C(=O)c1ccccn1	-	-	-	-	0.79µM
COCCc1noc([C@@H]2CC(F)(F)CN2C(=O)C2CC=CC2)n1	-	-	-	-	0
C=CCn1c(SCC(=O)c2ccccc2)nc2c1c(=O)[nH]c(=O)n2C	-	-	-	-	0
CCN(CC)Cc1c(NC(=O)c2ccccc2)sc(C)c1C	0	0	0	11µM	0
CC(C)Nc1ncnc2c1CN(C1CCCNC1)C(=O)CN2C (configuration not stated)	-	-	-	-	3.98µM
Cc1ccc(S(=O)(=O)CCSc2n[nH]c(=O)n2-c2ccccc2)cc1	0	0	0	?	0
Cc1c(C(=O)N2CCC(c3nc4ccccc4o3)CC2)oc2ccc(F)cc12	-	-	-	-	0
COC(=O)N1C(=O)[C@@](c2ccccc2)(C2CCCCC2)N1C(=O)OC	0	0	8.9µM	0	0
O=C(c1cc(O)c(O)c([N+](=O)[O-])c1)c1ccccc1F	-	0	0	0	?
COc1ccc2cc(CNc3ccc(C)cc3)c(=O)n(CC(=O)Nc3ccc(C)cc3C)c2c1	-	-	-	-	7.9µM
Cc1ccc(NC(=O)COC(=O)c2cccc(F)c2)cc1S(=O)(=O)N1CCCCC1	-	-	-	-	0
CSCCC(NC(=O)c1ccc(Cl)cc1)C(=O)OCC(=O)Nc1ccc(C#N)cc1 (configuration not stated)	0	0	0	0	32µM
O=C(Cn1nc2n(c1=O)CCCCC2)NCc1ccc(Cl)cc1	-	-	-	-	0
O=C(NC(=S)Nc1ccccc1C(=O)O)c1cncc(Br)c1	0	0	0	0	0
COc1cc(SC)ccc1C(=O)Nc1ncc(C)s1	?	0	3.5µM	0	0
SMILES	Integrin act MD	IL-2 act	uPA surface inh	Nrf2 activator	12-LOX inh
CC1(C)Cc2c(sc(NC(=O)c3ccco3)c2C(=O)O)CO1	0	0	?	0	0
COc1cccc(C(=O)N2CCOC[C@H](Oc3cccnc3)C2)c1	-	-	-	-	0
NC(=S)Cc1nc(-c2ccc(Cl)cc2)cs1	0	0	0	0	35µM
Cc1nn(-c2ccc(C(F)(F)F)cc2)c(C)c1[C@@H]1C=C[C@@H](NC(=O)c2cccs2)C1	-	-	-	-	0
Cc1cc(C(=O)CSc2nc3cc([N+](=O)[O-])ccc3o2)c(C)n1C	-	-	-	-	0
Cc1cn2nc(C(=O)N3CCC(C)CC3)cc2c(N(C)Cc2ccccc2)n1	-	-	-	-	0
CSc1cccc(NC(=O)CCn2ccn3nc4c(c3c2=O)CCCC4)c1	-	-	-	-	0
COC(=O)CNc1ccc(C(=O)OC)cc1	-	-	-	-	0
O=C(O)c1cc(-c2ccccn2)nc2ccc(Cl)cc12	-	-	-	-	0
CCCOc1ccc(/C=C/C(=O)Nc2cccc3cccnc23)cc1OC	-	-	-	-	0
CC(=O)c1ccc(C(=O)O)s1	-	-	-	-	16µM
CC(C)N1C(=O)C2(CCCCC2)C1C(=O)N1CCN(c2ccccc2)CC1 (configuration not stated)	-	-	-	-	0
CC1=NN(c2ccc(C)cc2)C(=O)/C1=C/c1ccc(-c2cc([N+](=O)[O-])ccc2O)o1	0	0	0	0	20µM
Cc1ccc(C)c(Nc2cc(C)nc(-c3ccccc3O)n2)c1	0	0	7.08µM	0	0
COCCCNC(=O)c1ccc(-n2c(-c3ccccc3)cc3c2CCCC3)cc1	-	-	-	13µM	?
S=C(N/N=C1\CCc2ccccc21)NC1CCCCC1	0	0	?	0	44.7µM
O=C(Cc1n[nH]c(=O)c2ccccc12)NCC(=O)N1CCN(c2ccccc2)CC1	-	-	-	-	11.2µM
COc1ccc2c(C)c(CC(=O)Nc3nnc(C4CC4)s3)c(=O)oc2c1OC	-	-	-	-	0
Cc1cccc(C(=O)NC(=S)Nc2ccccc2C(F)(F)F)c1	0	0	0	0[9.22 µM]	16µM
COc1ccc(-c2cc(-c3nc4ccccn4c3NCc3ccccc3)ccc2OC)cc1	0	0	5.6µM	0	0
O=C(O)c1cccc(NC(=O)c2ccc(Cl)c(S(=O)(=O)N3CCCCCC3)c2)c1	0	0	6.31µM	0	0
Cc1ccc(OCCCCc2c(C)n[nH]c2C)c(C(C)(C)C)c1	-	-	-	-	35µM
CC(C(=O)Nc1ccc(F)cc1Cl)N1CCN(c2ccc(O)cc2)CC1 (configuration not stated)	-	-	-	-	39.8µM
O=C(NS(=O)(=O)NC(=O)c1ccccc1)c1ccccc1	-	-	-	-	11µM
Cc1oc(-c2cccs2)nc1CC(=O)Nc1ccccc1N1CCCCCC1	-	-	-	-	0
SMILES	Integrin act MD	IL-2 act	uPA surface inh	Nrf2 activator	12-LOX inh
CCOC(=O)C1(CCCc2ccccc2)CCN(C(=O)[C@@H]2C[C@@H](C)NC(=S)N2)CC1	0	0	0	0	45µM
CCOc1cc(/C=C2\C(=O)ON=C2c2ccccc2)cc(Br)c1O	0	0	0	0	22µM
COC(=O)c1ccc2nc(-c3ccco3)c(Cc3ccccc3)n2c1	-	0	-	?	40µM
Cc1nc2cc(NS(=O)(=O)c3cccc(F)c3)ccc2o1	-	-	-	-	0
NNc1c(F)c(F)c(Br)c(F)c1F	-	-	-	-	13µM
Cc1ccc(Nc2ccc(C(N)=O)cc2[N+](=O)[O-])cc1C	0	0	0	0	0
CCOc1ccc(N(Cc2cc3cccc(C)c3[nH]c2=O)C(=O)C(C)C)cc1	-	-	-	-	0
CCCS(=O)(=O)c1c(S(=O)(=O)CCC)c2c(C)cccn2c1C(=O)N/N=C/c1cc(O)cc(O)c1	0	0	11µM	0	0
S=C(NCc1ccco1)N/N=C/c1ccc(Cl)cc1	0	0	0	0	45µM
CC1=C(C(=O)Nc2ccccc2)C(c2ccc(Cl)cc2)NC(=S)N1 (configuration not stated)	-	-	-	-	0
CCOc1ccc(C(=O)CC(C(=O)O)N2CCCCC2)cc1 (configuration not stated)	0	0	?	15.8µM	-
O=S1(=O)CC(N2CCSCC2)CN1Cc1cn(Cc2cccc(C(F)(F)F)c2)nn1 (configuration not stated)	-	0	-	0	0
Cc1ccc(-c2cc(C(=O)N/N=C/c3cccnc3)c3ccccc3n2)cc1C	0	0	10µM	0	0
